# Values joined by “and” are separate entries in the source; they are usually repeats but may differ in a detail not shown here. Equal values may be shown once. Active and inactive are the calls of the source. How the source made its calls: active means hit-call score of the fitted dose curve at least 0.9, where 1 is the maximum; inactive means score below 0.9.
# Read-out: C-C motif chemokine 2 (Homo sapiens) (UniProt P13500)
# Experiment: BSK_KF3CT_MCP1: BioMAP Diversity Plus: KF3CT Assay for Monocyte Chemoattractant Protein 1 (MCP1/CCL2) Biomarker Activity (AID 2283073)
# Conditions: primary human keratinocytes with fibroblasts; actives raise or lower the signal
# Method: BSK_KF3CT is a cell-based, multiplexed-readout assay that uses keratinocytes and foreskin fibroblasts, a human skin primary cell co-culture, with measurements taken at 24 hours after chemical dosing in a 96-well plate.BSK_KF3CT_MCP1 is an assay component measured in the BSK_KF3CT assay. It measures MCP-1 antibody related to regulation of gene expression using ELISA technology.Data from the assay component BSK_KF3CT_MCP1 was analyzed into 1 assay endpoint. This assay endpoint, BSK_KF3CT_MCP1, was analyzed with bidirectional fitting relative to DMSO as the negative control and baseline of activity. Using a type of binding reporter, gain or loss-of-signal activity can be used to understand changes in the signaling as they relate to the gene CCL2. Furthermore, this assay endpoint can be referred to as a primary readout, because this assay has produced multiple assay endpoints where this one serves a signaling function. To generalize the intended target to other relatable targets, this assay endpoint is annotated to the cytokine intended target family, where the subfamily is chemotactic factor.
# The levels of cell surface (or secreted, indicated by the prefix "s") biomarker endpoints were measured by ELISA. Overt cytotoxicity to cells in confluent adherent cultures (all systems other than the BT system) was assessed by measuring total protein levels using sulforhodamine B (SRB) staining in parallel cultures at the time of biomarker measurements, indicated as SRB endpoints. For proliferation assays for adherent cell types, individual cell types are cultured at sub-confluence and relative cell numbers quantified by SRB staining at time points optimized for each system (48 h: 3C and CASM3C systems; 72 h: BT and HDF3CGF systems; 96 h: SAg system). SRB was performed by staining cells with 0.1% SRB after fixation with 10% TCA and reading wells at 560 nm.Viability and proliferation of PBMC (T cells) was quantified by Alamar Blue reduction for the SAg and BT systems. For PBMC viability (referred to as PBMC Cytotoxicity within the assay endpoint names), cells were plated (75,000/well in a 96-well plate) and then chemical samples added for 1 h before addition of activators, SEB and TSST-1 (20 ng/mL final concentration each). Cells were incubated for 90 h. Then, Alamar Blue (20 uL/well) (Invitrogen, Cat DAL1100) was added for 6 h, and the plates were read with a fluorescence microplate reader at 546/580 nm (excitation/emission). For PBMC proliferation, cells were plated and activated as above but incubated for only 16 h prior to addition of Alamar Blue. Plates were read after 6 h.
SMILES,AC50,outcome
O=C(Cl)c1cc(C(=O)Cl)cc(C(=O)Cl)c1,30.1 µM (active),
CCCCCCCCc1ccc(Nc2ccc(CCCCCCCC)cc2)cc1,,inactive
CC(C)(c1cc(Br)c(OCCO)c(Br)c1)c1cc(Br)c(OCCO)c(Br)c1,16.2 µM (active),
COCc1c(C(C)C)nc(C(C)C)c(/C=C/[C@@H](O)C[C@@H](O)CC(=O)O)c1-c1ccc(F)cc1,0.071 µM (active),
C#CC1(O)CC[C@H]2[C@@H]3CCC4=CCCC[C@@H]4[C@H]3CC[C@@]21C (stereo partly specified),30.9 µM (active),
N#[N+]c1ccc2c(S(=O)(=O)[O-])cccc2c1O,,inactive
O=c1c2ccccc2oc2ccccc12,,inactive
CC(C)C(=O)C(C)C,,inactive
CCO[Si](C)(OCC)OCC,,inactive
COc1ccc2nc(N)sc2c1,,inactive
C=CC=CC=CCCCCC,,inactive
C/C=C\C/C=C/CCCCCCCCOC(C)=O,20 µM (active),
c1ccc2c(c1)ccc1cc3c(ccc4ccccc43)cc12,,inactive
c1ccc(-c2ccccn2)nc1,,inactive
C=C[Si](OC(C)=O)(OC(C)=O)OC(C)=O,,inactive
CCOC(=O)c1ccccc1C(=C1C=C(Br)C(=O)C(Br)=C1)c1cc(Br)c(O)c(Br)c1,3.39 µM (active) and 3.47 µM (active),
CO[Si](OC)(OC)c1ccccc1,,inactive
CCCCNc1ccc(NCCCC)c2c1C(=O)c1ccccc1C2=O,,inactive

SMILES,AC50,outcome
CCCCC/C=C\C/C=C\CCCCCCCC(=O)OC,28.7 µM (active),
CCOc1nc(F)cc2nc(S(=O)(=O)Nc3c(Cl)cccc3C(=O)OC)nn12,,inactive
O=C1CCCN1CCO,,inactive
c1ccc2c(c1)ccc1ncccc12,,inactive
C=CCOc1c(Br)cc(Br)cc1Br,12.2 µM (active),
CCO[Si](CCCN=C=O)(OCC)OCC,,inactive
CC1OC1C1CCC2(C)OC2C1 (stereo unspecified),,inactive
C=CC(=O)OCC(Br)CBr (stereo unspecified),,inactive
CCCCCCCCCCCCCCCC[N+](C)(C)CC,6.3 µM (active),
CCCCC(CC)COC(=O)c1ccccc1O (stereo unspecified),,inactive
O=C(c1ccc(O)cc1)c1ccc(O)cc1O,,inactive
O=C(Nc1ccccc1SSc1ccccc1NC(=O)c1ccccc1)c1ccccc1,,inactive
Nc1ccc(N)c(Cl)c1,,inactive
O=Nc1ccc(O)cc1,,inactive
S=C(NC1CCCCC1)NC1CCCCC1,,inactive
CN1C(=O)N(C)C(O)C1O (stereo unspecified),,inactive
CCCCC(CC)COCC1CO1 (stereo unspecified),,inactive
C=CCOCC(O)CCl (stereo unspecified),,inactive
